Measurements as given in PubChem BioAssay AID1159580 (chemical genetic matrix, 2015).
“And” between values parts separate entries of the source, which are not always exact repeats. Equal entries are not always repeated. In all, about 5,500 compounds went through this assay and about 2,000 (36%) were called active. Another 18% or so got no clear call; they are omitted. No stated cut-off is given here; in the data, active means normalized growth mostly below about 0.91 (no sharp cut-off); inconclusive means no clear call, values can overlap the other calls; inactive means mostly above about 0.92. Some of the results follow.

Test: chemical genetic growth profiling, strain panel (AID 1159580);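 further: tested at 20 µM; growth read once vehicle control cultures reached saturation at 30 °C; 1 = growth at the plate median or of vehicle wells; lower values mean less growth of the strain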
Conditions: S. cerevisiae deletion strains, growth OD

Measured: normalized growth

NS(=O)(=O)c1cc(C2(O)NC(=O)c3ccccc32)ccc1Cl (stereo not given)
inactive: locus YAL021C, strain ccr4, hits give low values 0.958 | locus YAL026C, strain drs2, hits give low values 0.991 | locus YAL030W, strain snc1, hits give low values 0.993 | locus YBL061C, strain skt5, hits give low values 0.996 | locus YBR009C, strain hhf1, hits give low values 1.01 | locus YBR021W, strain FUR4, hits give low values 1.02 | locus YBR023C, strain chs3, hits give low values 0.992 | locus YBR171W, strain sec66, hits give low values 0.985 | locus YBR229C, strain ROT2, hits give low values 1.01 | locus YBR231C, strain swc5, hits give low values 0.972 | locus YBR279W, strain paf1, hits give low values 0.996 | locus YCL011C, strain gbp2, hits give low values 0.99 | locus YCL016C, strain dcc1, hits give low values 0.987 | locus YCL029C, strain bik1, hits give low values 1.02 | locus YCL061C, strain MRC1, hits give low values 0.986 | locus YCL069W, strain vba3, hits give low values 0.999 | locus YCR088W, strain abp1, hits give low values 0.994 | locus YDL005C, strain med2, hits give low values 0.974 | locus YDL035C, strain GPR1, hits give low values 0.997 | locus YDL040C, strain nat1, hits give low values 0.995 | locus YDL074C, strain BRE1, hits give low values 1.03 | locus YDL101C, strain DUN1, hits give low values 1.02 | locus YDL134C, strain PPH21, hits give low values 1 | locus YDL185W, strain tfp1, hits give low values 1.03 | locus YDL192W, strain arf1, hits give low values 1.01 | locus YDR001C, strain nth1, hits give low values 0.99 | locus YDR069C, strain doa4, hits give low values 0.993 | locus YDR101C, strain arx1, hits give low values 1 | locus YDR137W, strain rgp1, hits give low values 1.01 | locus YDR159W, strain sac3, hits give low values 1.01 | locus YDR162C, strain NBP2, hits give low values 1.01 | locus YDR195W, strain ref2 0.929 | locus YDR297W, strain sur2, hits give low values 0.995 | locus YDR318W, strain mcm21, hits give low values 1.02 | locus YDR334W, strain swr1, hits give low values 1.01 | locus YDR335W, strain msn5, hits give low values 0.991 | locus YDR388W, hits give low values 1.02 | locus YDR392W, strain spt3, hits give low values 1.04 | locus YDR502C, strain sam2, hits give low values 1.02 | locus YEL003W, strain gim4, hits give low values 0.985 | locus YEL037C, strain rad23, hits give low values 0.992 | locus YEL061C, strain CIN8 (second series), hits give low values 1 | locus YEL061C, strain CIN8, hits give low values 1.01 | locus YER015W, strain faa2, hits give low values 0.985 | locus YER016W, strain bim1, hits give low values 0.997 | locus YER110C, hits give low values 1.02 | locus YER111C, strain swi4, hits give low values 0.997 | locus YER155C, strain BEM2 (second series), hits give low values 0.939 | locus YER155C, strain BEM2, hits give low values 1.01 | locus YER167W, strain BCK2, hits give low values 1.01 | locus YFR010W, strain ubp6, hits give low values 0.982 | locus YGL078C, strain dbp3, hits give low values 1.02 | locus YGL086W, strain mad1, hits give low values 1.01 | locus YGL167C, strain pmr1, hits give low values 0.99 | locus YGL173C, strain kem1, hits give low values 0.968 | locus YGL227W, strain vid30, hits give low values 0.997 | locus YGL240W, strain doc1, hits give low values 0.964 | locus YGL248W, strain PDE1, hits give low values 1.02 | locus YGL253W, strain hxk2, hits give low values 1 | locus YGR078C, strain PAC10, hits give low values 1.02 | locus YGR135W, strain pre9, hits give low values 1.04 | locus YGR229C, strain SMI1, hits give low values 1.01 | locus YGR252W, strain gcn5, hits give low values 0.991 | locus YHR013C, strain ard1, hits give low values 0.952 | locus YHR027C, strain rpn1, hits give low values 0.99 | locus YHR030C, strain SLT2, hits give low values 1.01 and 0.984 | locus YHR079C, strain IRE1 (second series), hits give low values 1.01 | locus YHR079C, strain IRE1, hits give low values 0.99 | locus YHR094C, strain hxt1, hits give low values 1.01 | locus YHR129C, strain ARP1, hits give low values 1.01 | locus YHR142W, strain chs7, hits give low values 1.01 | locus YHR200W, strain rpn10, hits give low values 1.02 | locus YIL066C, strain RNR3, hits give low values 1.01 | locus YIL073C, strain SPO22, hits give low values 1.06 | locus YIL125W, strain kgd1, hits give low values 1.01 | locus YIR030C, strain dcg1, hits give low values 1.03 | locus YJL092W, strain hpr5, hits give low values 0.993 | locus YJL095W, strain BCK1 (second series), hits give low values 0.997 | locus YJL095W, strain BCK1, hits give low values 1.03 and 0.98 | locus YJL115W, strain asf1, hits give low values 0.983 | locus YJL129C, strain trk1, hits give low values 0.979 | locus YJL134W, strain LCB3, hits give low values 1 | locus YJL154C, strain vps35, hits give low values 0.984 | locus YJL164C, strain tpk1, hits give low values 0.981 | locus YJL166W, strain qcr8, hits give low values 0.977 | locus YJL168C, strain set2, hits give low values 1.02 | locus YJL187C, strain SWE1 (second series), hits give low values 1.03 | locus YJL187C, strain SWE1, hits give low values 0.991 | locus YJR043C, strain POL32, hits give low values 0.986 | locus YJR066W, strain TOR1, hits give low values 0.946
